In PubChem BioAssay (NCATS):
Values joined by “and” are separate entries in the source; they are usually repeats but may differ in a detail not shown here. Equal entries are not always repeated. Records with an inconclusive call do not appear. Active and inactive are the calls of the source. Unless noted, calls follow the shape of the dose curve; as a rule, active = well fitted curve in the direction sought with a large enough effect; inconclusive = small, poorly fitted or top-dose-only effect, or another doubt; inactive = no such curve, though single readings can be large; an effect the other way counts as inactive or inconclusive.

Tests used:
[1] = Cell Viability - BJ (AID 421; calls by dose curve;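 also: potency is read from the fitted curve at half-maximal effect; cells exposed to compound for 40 hours at 37 °C before readout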); conditions: BJ fibroblast viability, qHTS
Procedure, shortened: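 Cytotoxicity in human BJ foreskin fibroblasts is scored as loss of cellular ATP after a 40-hour exposure, measured by luciferase luminescence. Controls are DMSO and 100 uM tamoxifen.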

[2] = Cell Viability - HepG2 (AID 433; calls by dose curve;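 also: potency is read from the fitted curve at half-maximal effect; cells exposed to compound for 40 hours; potency for ATP loss meaning cytotoxicity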); conditions: qHTS
Procedure, shortened: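 In this qHTS format, a 40 h, 37 °C compound incubation of HepG2 cells in complete medium precedes a 20 min CellTiter-Glo step at room temperature. Tamoxifen and doxorubicin serve as positive controls; Hill-equation fits yield AC50.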

[3] = Cell Viability - HUV-EC-C (AID 542); conditions: HUV-EC-C endothelial cell viability, qHTS; series mostly up to 92.2 µM;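 also: cells exposed to compound for 40 hours; % is scaled to controls: 0 for no effect and ±100 for the full control effect; nearly all actives have a fitted effect of over 35% in size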
Procedure, shortened: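 CellTiter-Glo luminescence measured ATP loss in HUV-EC-C cells (1000/well) after 40 hr compound exposure at 37 °C, in complete culture medium. Concentration-response data were Hill-fitted to give AC50.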

[4] = Cell Viability - Mesenchymal (AID 546); conditions: mesenchymal cells viability, qHTS; activity change, negative = cytotoxicity: at 91.7 µM (top of the series);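 also: cells exposed to compound for 40 hours before reading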
Procedure, shortened: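 CellTiter-Glo luminescence (intracellular ATP, 20 min room temperature) after 40 hr compound exposure at 37 °C of 1000 glomerulus-derived human kidney mesenchymal cells/well; AC50 values obtained by fitting qHTS concentration-response data to the Hill equation.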

[5] = Cellular Toxicity (caspase-3) Jurkat (AID 655); conditions: Jurkat caspase-3 activation, luminescence; caspase-3 activation: at 92.2 µM (top of the series), DMSO = 0%, tamoxifen = 100%;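 also: cells exposed to compound for 16 h at 37 °C before reading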
Procedure, shortened: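 qHTS in human Jurkat T-cell leukemia line: 16 hr compound treatment at 37 °C, caspase-3/7 activity measured by Caspase-Glo luminescence. AC50 derived from Hill equation.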

[6] = Cellular Toxicity (caspase-3) NIH 3T3 (AID 666); conditions: NIH 3T3 caspase-3 activation, apoptosis/toxicity, 0% DMSO, 100% is 100 µM tamoxifen; series mostly up to 92.2 µM;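 also: caspase signal read after 16 h compound exposure; 0% = DMSO basal and 100% = 100 µM tamoxifen stimulation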
Procedure, shortened: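 Caspase-Glo 3/7 luminescence reported caspase activation in 1000 NIH 3T3 cells/well after 16 h compound exposure at 37 C. DMSO set basal and 100 uM tamoxifen set 100% stimulation; concentration-response modeled with the Hill equation for AC50.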

[7] = Cell Viability - LYMP1-002 - Assay at 16 hr (AID 948); conditions: LYMP1-002 lymphoblastoid cell viability; series mostly up to 92.2 µM;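 also: 0% = DMSO alone and full effect = 92 µM tetraoctylammonium bromide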
Procedure, shortened: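 In this qHTS, lymphoblastoid LYMP1-002 cells (human) receive compounds for 16 hr at 37 C. Viability is taken from CellTiter-Glo ATP luminescence, and AC50 derives from standard Hill fits.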

[8] = MultiTox-Fluor Cytotoxicity Assay - LYMP1-002 - Live Cells (AID 955); conditions: LYMP1-002 lymphoblastoid live-cell protease fluorescence viability; series mostly up to 46.1 µM;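 also: cells exposed to compound for 16 hours; % is scaled to controls: 0 for no effect and ±100 for the full control effect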
Procedure, shortened: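 After 16 h compound exposure at 37 C, live LYMP1-002 lymphoblastoid cells (2500/well) were quantified by cleavage of cell-permeant GF-AFC substrate, read at 405/510 nm after 60 min. Concentration-response fitted with Hill equation for AC50.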

[9] = Cell Viability - LYMP2-011 (AID 969); conditions: LYMP2-011 lymphoblastoid cells viability; series mostly up to 92.2 µM;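 also: 0% = DMSO only and full inhibition = 92 µM tetraoctylammonium bromide; nearly all actives have a fitted effect of over 60% in size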
Procedure, shortened: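 Cytotoxicity qHTS with ATP content as read-out: lymphoblastoid cells (2500/well) exposed to compound for 24 h at 37 C, then luciferase luminescence measured. Concentration-response data fitted with the standard Hill equation to give AC50.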

[10] = Cell Viability - LYMP2-013 (AID 970); conditions: LYMP2-013 lymphoblastoid cells viability; series mostly up to 92.2 µM;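 also: 0% = DMSO only and full inhibition = tetraoctylammonium bromide control; nearly all actives have a fitted effect of over 55% in size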
Procedure, shortened: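 qHTS cytotoxicity: ATP-dependent luminescence (CellTiter-Glo, 30 min room temperature) read after 24 h compound exposure at 37 C of 2500 LYMP2-013 lymphoblastoid cells per well. Concentration-response fitted with Hill equation to give AC50.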

[11] = Cell Viability - LYMP2-023 (AID 975); conditions: LYMP2-023 lymphoblastoid cell viability; series mostly up to 92.2 µM;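 also: cellular ATP measured by luciferase luminescence as viability proxy; plate controls were DMSO only for no effect and 92 µM tetraoctylammonium bromide control for full effect; nearly all actives have a fitted effect of over 55% in size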
Procedure, shortened: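 Intracellular ATP, read by CellTiter-Glo luminescence, reports viability after 24 hr compound exposure at 37 C. 2500 lymphoblastoid cells/well (LYMP2-023) seeded 5 hr beforehand; Hill fits give AC50; positive control tetraoctylammonium bromide.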

[12] = Cell Viability - LYMP2-025 (AID 976); conditions: LYMP2-025 lymphoblastoid cell viability; series mostly up to 92.2 µM;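 also: plate controls were DMSO only for no effect and tetraoctylammonium bromide control for full effect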
Procedure, shortened: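 Cytotoxicity read as loss of intracellular ATP (luciferase luminescence) after 24 h compound treatment at 37 C. Uses LYMP2-025 lymphoblastoid cells in 1536-well format; Hill-equation modelling gives AC50; tetraoctylammonium bromide as positive control.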

[13] = Cell Viability - LYMP2-007 (AID 979); conditions: LYMP2-007 lymphoblastoid cell viability; series mostly up to 92.2 µM;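 also: cells exposed to compound for 24 h before reading; 0% = DMSO only and the negative end = 92 µM tetraoctylammonium bromide; nearly all actives have a fitted effect of over 60% in size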
Procedure, shortened: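 AC50 values come from Hill-equation fits of luminescent intracellular ATP (CellTiter-Glo, 30 min, room temperature) following 24 h compound exposure at 37 C. Cells: LYMP2-007 lymphoblastoid line, 2500 per well, in complete culture medium.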

[14] = Cell Viability - LYMP2-008 (AID 980); conditions: LYMP2-008 lymphoblastoid cell viability, qHTS; series mostly up to 92.2 µM; also: % is scaled to controls: 0 for no effect and ±100 for the full control effect; nearly all actives have a fitted effect of over 60% in size
Procedure, shortened: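 Cytotoxicity determined from ATP-dependent luciferase luminescence (CellTiter-Glo) following 24 h compound exposure of human lymphoblastoid LYMP2-008 cells at 37 C. Concentration-response data fitted to the Hill equation to give AC50.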

[15] = Cell Viability - LYMP2-014 (AID 983); conditions: LYMP2-014 lymphoblastoid cells, viability qHTS; series mostly up to 92.2 µM;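 also: plate controls were DMSO only for no effect and 92 µM tetraoctylammonium bromide for full effect; nearly all actives have a fitted effect of over 50% in size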
Procedure, shortened: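 Intracellular ATP loss, read by luciferase luminescence, measures acute cytotoxicity after 24 h compound exposure of lymphoblastoid LYMP2-014 cells (2500/well, 37 C). Concentration-response data fitted to the Hill equation for AC50.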

[16] = Cell Viability - LYMP2-016 (AID 984); conditions: LYMP2-016 lymphoblastoid cell viability, qHTS; series mostly up to 92.2 µM; also: % is scaled to controls: 0 for no effect and ±100 for the full control effect; nearly all actives have a fitted effect of over 55% in size
Procedure, shortened: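 Concentration-dependent ATP depletion measured in LYMP2-016 lymphoblastoid cells, 24 h, 37 C; luciferase-based luminescent detection; Hill-equation AC50.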

[17] = Cell Viability - LYMP2-018 (AID 985); conditions: LYMP2-018 lymphoblastoid cells, viability (qHTS); series mostly up to 92.2 µM; also: nearly all actives have a fitted effect of over 50% in size; also: potency is read from the fitted curve at half-maximal effect;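 as to activity change, negative = cytotoxicity: plate controls were DMSO only for no effect and tetraoctylammonium bromide at 92 µM for full effect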
Procedure, shortened: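 Viability read as CellTiter-Glo luminescence (cellular ATP) after 24 hr compound exposure at 37 C of 2500 LYMP2-018 lymphoblastoid cells/well, pre-plated 5 hr. Hill-equation modelling gave AC50.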

[18] = Cell Viability - LYMP2-026 (AID 989); conditions: LYMP2-026 lymphoblastoid cell viability, qHTS; series mostly up to 92.2 µM; also: % is scaled to controls: 0 for no effect and ±100 for the full control effect; nearly all actives have a fitted effect of over 50% in size
Procedure, shortened: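 Cytotoxicity read as ATP-dependent luminescence (CellTiter-Glo, 30 min room temperature) after 24 h compound treatment at 37 C. LYMP2-026 lymphoblastoid line seeded at 2500 cells/well; AC50 derived by standard Hill equation.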

[19] = Cell Viability - LYMP1-002 - Assay at 40 hr (AID 994); conditions: LYMP1-002 lymphoblastoid cell viability; series mostly up to 92.2 µM;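 also: 0% = DMSO only and full inhibition = 92 µM tetraoctylammonium bromide; nearly all actives have a fitted effect of over 60% in size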
Procedure, shortened: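 Cytotoxicity was read as loss of cellular ATP (CellTiter-Glo luminescence) after 40 hr compound exposure at 37 C of 2500 LYMP1-002 lymphoblastoid cells per well. Concentration-response data were fitted with the standard Hill equation to give AC50.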

[20] = qHTS assay for cell viability of HEK293 cells (AID 743288); conditions: ATP luminescence (CellTiter-Glo), 18 h; max response: stronger effect = lower value; also: % is scaled to controls: 0 for no effect and ±100 for the full control effect; nearly all actives have a fitted effect of over 50% in size
Procedure, shortened: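 HEK293, 18 h, 37 C, ATP luminescence. Cells at 2,000/well were allowed at least 5 h to settle before dosing; CellTiter-Glo developed 30 min at RT.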

Cc1cc(=O)oc2cc(O)cc(O)c12
inactive: Potency [1] > 92 µM | Potency [2] > 92 µM | Potency [3] | Potency [4] | Potency [5] | outcome [6] | Potency [7] | outcome [8] | Potency [9] | Potency [10] | Potency [11] | Potency [12] | Potency [13] | Potency [14] | Potency [15] | Potency [16] | Potency [17] | Potency [18] | Potency [19] | max response [20] -8.02%

CC(=O)Nc1cccc(C)c1
inactive: Potency [1] > 92 µM | Potency [2] > 92 µM | Potency [3] | Potency [4] | Potency [5] | outcome [6] | Potency [7] | outcome [8] | Potency [9] | Potency [10] | Potency [11] | Potency [12] | Potency [13] | Potency [14] | Potency [15] | Potency [16] | Potency [17] | Potency [18] | Potency [19] | max response [20] 2.07%

c1ccc2c(c1)ccc1ccccc12
inactive: Potency [1] > 92 µM | Potency [2] > 92 µM | Potency [3] | Potency [4] | Potency [5] | outcome [6] | Potency [7] | outcome [8] | Potency [9] | Potency [10] | Potency [11] | Potency [12] | Potency [13] | Potency [14] | Potency [15] | Potency [16] | Potency [17] | Potency [18] | Potency [19] | max response [20] 2.85% and -2.95%

CC(C)COC(=O)COc1cc(Cl)c(Cl)cc1Cl
inactive: Potency [1] > 92 µM | Potency [2] > 92 µM | Potency [3] | Potency [4] | Potency [5] | outcome [6] | Potency [7] | outcome [8] | Potency [9] | Potency [10] | Potency [11] | Potency [12] | Potency [13] | Potency [14] | Potency [15] | Potency [16] | Potency [17] | Potency [18] | Potency [19] | max response [20] 6.88%

OC1CCCCC1
inactive: Potency [1] > 92 µM | Potency [2] > 92 µM | Potency [3] | Potency [4] | Potency [5] | outcome [6] | Potency [7] | outcome [8] | Potency [9] | Potency [10] | Potency [11] | Potency [12] | Potency [13] | Potency [14] | Potency [15] | Potency [16] | Potency [17] | Potency [18] | Potency [19] | max response [20] 10.8%

c1cc2c3c(c1)ccc1cccc(c13)C2
inactive: Potency [1] > 92 µM | Potency [2] > 92 µM | Potency [3] | Potency [4] | Potency [5] | outcome [6] | Potency [7] | outcome [8] | Potency [9] | Potency [10] | Potency [11] | Potency [12] | Potency [14] | Potency [15] | Potency [16] | Potency [17] | Potency [18] | Potency [19] | max response [20] 3.07%

Oc1ccc(O)c2c(O)cccc12
inactive: Potency [1] > 92 µM | Potency [2] > 92 µM | Potency [3] | Potency [4] | outcome [6] | Potency [7] | outcome [8] | Potency [12] | Potency [19] | max response [20] -5%
active: Potency [17] 50.1 µM

O=C(O)/C=C/c1ccc(/C=C/C(=O)O)cc1
inactive: Potency [1] > 92 µM | Potency [2] > 92 µM | Potency [3] | Potency [4] | Potency [5] | Potency [7] | outcome [8] | Potency [9] | Potency [10] | Potency [11] | Potency [12] | Potency [13] | Potency [14] | Potency [15] | Potency [16] | Potency [17] | Potency [18] | Potency [19] | max response [20] -14.7%

C=Cc1cccc(C)c1
inactive: Potency [1] > 92 µM | Potency [2] > 92 µM | Potency [3] | Potency [4] | Potency [5] | outcome [6] | Potency [7] | outcome [8] | Potency [9] | Potency [10] | Potency [11] | Potency [12] | Potency [13] | Potency [14] | Potency [15] | Potency [16] | Potency [17] | Potency [18] | Potency [19] | max response [20] 2.72%

C=C(C#N)C(=O)OCC
inactive: Potency [1] > 92 µM | Potency [2] > 92 µM | Potency [3] | Potency [4] | Potency [5] | outcome [6] | Potency [7] | outcome [8] | Potency [9] | Potency [10] | Potency [11] | Potency [12] | Potency [13] | Potency [14] | Potency [15] | Potency [16] | Potency [17] | Potency [18] | Potency [19] | max response [20] -12.8%

Nc1ccc(-c2ccc(N)c(O)c2)cc1O
inactive: Potency [1] > 92 µM | Potency [2] > 92 µM | Potency [3] | Potency [4] | outcome [6] | Potency [7] | outcome [8] | Potency [10] | Potency [11] | Potency [12] | Potency [14] | Potency [15] | Potency [16] | Potency [18] | Potency [19] | max response [20] -18.5%

CCCCC(CC)COC(=O)COc1ccc(Cl)cc1Cl (stereo not given)
inactive: Potency [1] > 92 µM | Potency [2] > 92 µM | Potency [3] | Potency [4] | Potency [5] | outcome [6] | Potency [7] | outcome [8] | Potency [9] | Potency [10] | Potency [11] | Potency [12] | Potency [13] | Potency [14] | Potency [15] | Potency [16] | Potency [17] | Potency [18] | Potency [19] | max response [20] -3.29% and 2.38%

CCc1ccc(C(c2ccc(CC)cc2)C(Cl)Cl)cc1
inactive: Potency [1] > 92 µM | Potency [2] > 92 µM | Potency [3] | Potency [4] | Potency [5] | outcome [6] | Potency [7] | outcome [8] | Potency [9] | Potency [10] | Potency [11] | Potency [12] | Potency [13] | Potency [14] | Potency [15] | Potency [16] | Potency [17] | Potency [18] | Potency [19] | max response [20] -18.5%
